High-throughput results as filed in PubChem.
Most compounds without a hit are left out; they make up all but 19% or so of the library.
ELG1 DNA repair – blocks ELG1-dependent DNA repair in HEK293T cells. AID 504467. hit rate 2.3% among 330,000. HEK293T ELG1-luciferase reporter, luminescence, 16 h; DNA damage induced by 5-fluorouridine. Potency, µM (titrated, usually from 46.1 µM), actives largely listed as inhibitors; also: nearly all actives have a fitted effect of over 55% in size
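Step one: seed 2,000 cells per well. Step two: pin-transfer compound or DMSO alongside 5-fluorouridine. Step three: incubate 16 hr, 37 °C, 5% CO2. Step four: add ONE-Glo, wait 30 min, read luminescence.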
IL-1B inflam inh – inflammasome signaling inhibition, IL-1 beta readout; THP-1 LPS/ATP IL-1B secretion, AlphaLISA, 16 h; active compounds read low; activity change, % at 57.5 µM; hit rate 4.7% among 360,000; in the data active = activity change below about -50%; inconclusive = mostly about -30% to -49%
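THP-1 cells pretreated 1 hr with compounds (up to 57.5 uM final), then stimulated with LPS (250 ng/mL final) plus ATP (1.25 mM final); secreted IL-1B measured by AlphaLISA after 16 hr, decreased signal indicating inhibition.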
TDP1 cell noCPT – qHTS for Inhibitors of human tyrosyl-DNA phosphodiesterase 1 (TDP1): qHTS in cells in absence of CPT; DT40 Tdp1-/- hTDP1 cells, no CPT, ATP luminescence, 48 h; Potency, µM (doses to about 46.2 µM), actives largely listed as inhibitors; hit rate 15% among 420,000; AID 686978, 2013; also: nearly all actives have a fitted effect of over 55% in size
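Cells were dispensed at 400 per well, compounds added by pin tool, plates incubated ≥48 hr at 37 °C, then CellTiter-Glo added for 30 min at room temperature before luminescence reading. Line: DT40 Tdp1-/- complemented with hTDP1; camptothecin omitted.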
Giardia kill – kills Giardia lamblia | hit rate 0.15% among 340,000 | Giardia lamblia trophozoite viability | AID 540267 | activity change, % at 7.66 µM, hits read low; in the data active = activity change below about -80%; inconclusive = between about -30% and that limit;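 also: parasites exposed to compound for two days anaerobically before the ATP read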
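Killing of trophozoites was scored by loss of ATP luminescence after a 48 hrs anaerobic exposure to compounds at 37 deg C, using 100 cells per well.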
TDP1 block – TDP1 (human) enzyme inhibition | Q9NUW8 | recombinant TDP1, AlphaScreen DNA substrate cleavage | Potency, µM (doses to about 130 µM), actives largely listed as inhibitors | hit rate 0.28% among 350,000 | AID 485290; also: nearly all actives have a fitted effect of over 40% in size
Target sequence (Q9NUW8 whole entry, looked up): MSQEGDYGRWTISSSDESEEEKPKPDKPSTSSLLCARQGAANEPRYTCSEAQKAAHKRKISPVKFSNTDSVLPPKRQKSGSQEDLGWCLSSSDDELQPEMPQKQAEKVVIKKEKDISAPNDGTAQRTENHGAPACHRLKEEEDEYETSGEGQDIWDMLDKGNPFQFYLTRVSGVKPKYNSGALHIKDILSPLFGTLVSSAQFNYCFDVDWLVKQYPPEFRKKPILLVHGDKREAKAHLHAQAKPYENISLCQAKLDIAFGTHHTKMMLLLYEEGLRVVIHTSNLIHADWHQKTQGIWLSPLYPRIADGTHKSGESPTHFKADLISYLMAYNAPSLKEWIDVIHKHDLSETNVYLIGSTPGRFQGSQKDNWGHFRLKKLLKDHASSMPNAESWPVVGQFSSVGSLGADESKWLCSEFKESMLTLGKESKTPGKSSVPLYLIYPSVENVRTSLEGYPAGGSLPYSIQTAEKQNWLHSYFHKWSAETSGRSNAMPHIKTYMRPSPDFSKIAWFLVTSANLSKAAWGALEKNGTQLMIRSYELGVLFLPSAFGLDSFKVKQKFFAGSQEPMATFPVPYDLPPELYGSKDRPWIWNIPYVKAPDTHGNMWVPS
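Enzyme-compound mixtures sat 15 min at room temperature, followed by a 5 min reaction with 15 nM final substrate and 10 min with AlphaScreen beads. Recombinant human Tdp1 was used at 1 nM final.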
DT40 TDP1 CPT – DT40-hTDP1 cell growth loss with CPT; hit rate 12% among 420,000; chicken DT40 Tdp1-/-;hTDP1 cells + 20 nM CPT, ATP luminescence, 48 h; Potency, µM (series often up to 46.2 µM), actives largely listed as inhibitors; also: nearly all actives have a fitted effect of over 55% in size
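Cell growth measured by CellTiter-Glo luminescence after a minimum 48 h, 37 C compound exposure with 20 nM CPT in Tdp1-knockout DT40 cells stably expressing hTDP1, seeded 400/well; qHTS titration format.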
A number is an active result; - = inactive; ? = inconclusive; . = no result given; ! = a repeat was not active; [ ] = dose if it differs, or a comment. Unless noted, calls follow the shape of the dose curve; as a rule, active = well fitted curve in the direction sought with a large enough effect; inconclusive = small, poorly fitted or top-dose-only effect, or another doubt; inactive = no such curve, though single readings can be large; an effect the other way counts as inactive or inconclusive.

SMILES	ELG1 DNA repair	IL-1B inflam inh	TDP1 cell noCPT	Giardia kill	TDP1 block	DT40 TDP1 CPT
O=[N+]([O-])OC1CO[C@H]2C(O[N+](=O)[O-])COC12 (stereo not given in full)	.	.	.	.	-	.
C=C(COC(=O)CCC(=O)O)CC1CC(O)[C@]2(C)OC3CC4OC5C[C@]6(C)O[C@]7(C)CCC8OC9C[C@]%10(C)OC%11C(C)=CC(=O)OC%11CC%10OC9C[C@@H](C)C8OC7CC6O[C@]5(C)C/C=C\C4OC3CC2O1 (stereo not given in full)	-	-	?	-	-	13µM
O=C1NC(=O)N(Cc2ccccc2)C(=O)/C1=C\c1ccco1	-	-	13µM	-	-	20.6µM
CCCCCn1c(=O)c(C(=O)Nc2ccccc2)c(O)c2ccccc21	-	-	5.2µM	-	.	4.1µM
CC(C)OC(=O)Nc1cccc(Cl)c1	.	.	-	.	-	-
CCOC(=O)[C@]12Cc3cc(OC)ccc3[C@H]1N(C(C)C)C(=O)c1cc(OC)ccc12	.	-116.6	18.4µM	.	.	20.6µM
CN1C2CC(OC(=O)C(CO)c3ccccc3)CC1C1OC12 (stereo not given)	-	-	-	-	-	-
COc1ccc(-n2c(/C=C\c3ccccc3F)nc3ccccc3c2=O)c(OC)c1	.	.	23µM	.	-	15µM
Cc1nc2ccccc2c(=O)n1-c1nccs1	.	-	-	.	.	-
COCCNC(=O)c1c(N)n(Cc2ccco2)c2nc3ccccc3nc12	13µM	-	?	-	-	?
C[C@H](NC(=O)[C@@H](N)Cc1ccc(O)cc1)C(=O)NCC(=O)N(C)[C@@H](Cc1ccccc1)C(=O)N[C@H](CO)CCS(C)=O (stereo not given in full)	.	.	-[4.12 µM]	.	-	?
CC(=O)C1C(N2CC2)CC2C3CCC4=CC(=O)CCC4(C)C3CCC21C (stereo not given)	.	-61.2	11.6µM	-	.	7.31µM
Cc1[nH]n(-c2ccccc2)c(=O)c1C(c1ccc([N+](=O)[O-])cc1)c1c(C)[nH]n(-c2ccccc2)c1=O	-	-	?	-	-	16.4µM
CN(C)P(=NC(=S)c1cccn1C)(N(C)C)N(C)C	.	-	4.1µM	-	-	8.2µM
CCCN1[C@H](C(=O)OC)C[C@@H]2CC[C@@H](O)C[C@@H]21	.	.	.	.	-	.
Cc1ccc(C(=O)CN2CCOCC2)cc1	.	.	-	.	.	-
CCN(CC)C(=O)N[C@H]1C=C2c3cccc4[nH]cc(c34)C[C@@H]2N(C)C1	.	.	.	.	-[21 µM]	.
Nc1nc(F)nc2c1ncn2[C@@H]1O[C@H](CO)[C@@H](O)[C@H]1O	.	-74	0.16µM	-	.	0.058µM
NC1=C([N+](=O)[O-])C(c2ccc3c(c2)OCO3)c2c(c3ccccc3oc2=O)O1 (stereo not given)	-	-	-	-	-	-
COc1ccc(C(=O)Nc2nnc(S(=O)(=O)N(CC(C)C)c3ccc(C)cc3)s2)cc1OC	.	.	?	.	-	?
COc1cc(OC)c(/C=C2\C(=O)Nc3ccccc32)c(OC)c1	?	-	2.6µM	-	.	2.6µM
CN(C)C(=S)SC(=S)N(C)C	.	.	0.841µM	.	-	0.841µM
COc1ccc(OCCn2c(NC(=O)c3ccc(OC)cc3)nc3ccccc32)cc1	.	.	16µM	.	-	18µM
CC(C)CCNc1nnnc2c1sc1nc(N3CCOCC3)c3c(c12)CC(C)(C)SC3	?	-	18µM	-	-	23µM
S=C(NCCc1ccccc1)N1Cc2ccccc2-n2nncc2C1	.	-	20.6µM	.	.	?
SMILES	ELG1 DNA repair	IL-1B inflam inh	TDP1 cell noCPT	Giardia kill	TDP1 block	DT40 TDP1 CPT
COc1ccccc1N=Nc1ccc(N)c(C)c1	?	-	-	-	.	-
COC(=O)[C@@H](N)CCCN/C(N)=N/[N+](=O)[O-]	.	.	-	.	.	?
O=C1CNC(c2ccccc2Cl)c2cc(Br)ccc2N1 (stereo not given)	-	-	8.2µM	-	.	-
COC(=O)C1=C(c2ccccc2)C[C@@H]2CC[C@H]1N2C(=O)NCC1CC1	.	-	?	-	.	?
Fc1ccc(CCNCc2ccc(Cl)c(Cl)c2)cc1	-	-53	-	-	-	?
CCOC(=O)C1(c2ccccc2)CCN(CC(=O)c2ccc(NC(C)=O)cc2)CC1	.	-	?	-	.	?
OC[C@@H](O)[C@H]1O[C@@H]2O[C@H](C(Cl)(Cl)Cl)O[C@@H]2[C@H]1O	.	.	-	.	.	-
CC(C)OP(=O)(OC(C)C)C(Nc1ccccc1)c1ccccc1C(F)(F)F (stereo not given)	-	-	?	-	-	?
COC(=O)NC(=S)Nc1ccccc1NC(=S)NC(=O)OC	.	-	?	-	-	20.6µM!
Oc1ccc2c3c1O[C@H]1c4oc5ccccc5c4C[C@@]4(O)C(C2)N(CC2CC2)CCC314 (stereo not given in full)	.	.	.	.	-	.
O=[N+]([O-])c1cccc2c([As](=O)(O)O)cccc12	-	-	-	-94	-	-
CC1C(=O)OC2C1CC[C@@]1(C)C=CC(=O)[C@@]3(C)O[C@@]213 (stereo not given in full)	.	.	?	.	-	?
CCCn1c(=O)n(C)c(=O)c2c(SCC(=O)NC34CC5CC(CC(C5)C3)C4)nc(CC(C)C)nc21	23.1µM	-	?	-	-	14.6µM
C/C1=C/C(=O)O[C@@H]2C[C@@H](CC[C@H](C)/C=C\CC1)O[C@@](O)(C1CSC(=O)N1)C2 (stereo not given in full)	.	.	.	.	-	.
CCN1C[C@@]2(COC)CC[C@H](O)[C@@]34[C@@H]2C[C@@H]([C@@H]13)[C@]1(O)C[C@@H](OC)C2C[C@H]4[C@H]1[C@H]2OC(C)=O	.	.	.	.	-[21 µM]	.
COC(=O)C1=C(c2ccc(OCc3ccccc3)cc2)C[C@@H]2CC[C@H]1N2C(=O)NCc1ccccc1OC	.	-	8.2µM	.	.	16.4µM
C=CCN1CC[C@]23c4c5ccc(O)c4OC2C(=O)CC[C@]3(O)C1C5 (stereo not given in full)	.	.	-	.	-	-
OC[C@@H]1[C@@H](O)[C@H](O)[C@H]2[C@@H](O)CCN21	.	.	.	.	-	.
COC(=O)C1=C(c2ccccc2)C[C@@H]2CC[C@H]1N2C(=O)N1CCC(O)CC1	.	-	-	-	.	-
O=C(N[C@@H]1CN2CCC1CC2)c1cc(Cl)cc2[nH]cnc12	.	.	.	.	-	.
Cc1ccc(NC(=O)c2ncn(CC(=O)NCc3ccc4c(c3)OCO4)n2)cc1C	?	-	-	-	-	-
Cc1ccc(-n2c(-c3cccs3)nc3ccccc3c2=O)cc1	-	-	11.6µM	-	-	9.2µM
O=C(COC(=O)Cc1ccccc1)NNC(=O)c1ccc([N+](=O)[O-])cc1	-	-	-	-	-	-
Cc1nc(N2CCN(Cc3ccccc3)CC2)nc2c1C(=O)CC(C)C2 (stereo not given)	?	-	16µM	-	-	18µM
